In the supplement of paper PMC6555819:

Tests used:
Assay in all cases: PBM binding z-score (relative to random genomic background probes); higher = stronger binding; sequences stand for … in GC…GCGATTGACAGCGTAGAATGAAGG
[1] = test system: PPARg:RXRa DBDmut IVT, anti-RXR (DBD mutation: RXRa K156A/R161A, NR concentration 270 nM, RXRa partner concentration 90 nM)
Outline: (§1)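 Antibodies against each partner of ligand-free nuclear receptor dimers (one per run) detected binding on custom Agilent 4×180K protein-binding microarrays after 1 h incubation. The double-stranded probes had 34-nt variable regions carrying direct-repeat seeds, single-nucleotide variants, half-site ablations and random human genomic background sequences. Binding z-scores, from regression-normalized fluorescence, use the random background probes as reference.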

[2] = test system: PPARg:RXRa IVT, anti-PPARg (NR concentration 270 nM, RXRa partner concentration 90 nM)
Outline: as §1

[3] = test system: PPARg DBDmut:RXRa IVT, anti-PPARg (DBD mutation: PPARg1 K132A/R137A, NR concentration 270 nM, RXRa partner concentration 90 nM)
Outline: as §1

[4] = test system: PPARg DBDmut IVT, anti-PPARg (DBD mutation: PPARg1 K132A/R137A, NR concentration 270 nM)
Outline: as §1

[5] = test system: PPARg homodimer (NR concentration 180 nM)
Outline: as §1

[6] = test system: PXR:RXRa (NR concentration 270 nM, RXRa partner concentration 90 nM)
Outline: as §1

[7] = test system: PXR homodimer (NR concentration 270 nM)
Outline: as §1

[8] = test system: RARa:RXR (NR concentration 270 nM, RXRa partner concentration 90 nM)
Outline: as §1

[9] = test system: RARa homodimer (NR concentration 270 nM)
Outline: as §1

[10] = test system: RARb:RXRa (NR concentration 270 nM, RXRa partner concentration 90 nM)
Outline: as §1

[11] = test system: RARb homodimer (NR concentration 270 nM)
Outline: as §1

[12] = test system: RARg:RXRa (NR concentration 270 nM, RXRa partner concentration 90 nM)
Outline: as §1

[13] = test system: RARg homodimer (NR concentration 270 nM)
Outline: as §1

[14] = test system: RXRa DBDmut IVT, anti-RXR (DBD mutation: RXRa K156A/R161A, NR concentration 90 nM)
Outline: as §1

[15] = test system: RXRa homodimer (NR concentration 180 nM)
Outline: as §1

[16] = test system: THRa:RXRa (NR concentration 90 nM, RXRa partner concentration 90 nM)
Outline: as §1

[17] = test system: THRa homodimer (NR concentration 90 nM)
Outline: as §1

[18] = test system: VDR:RXRa (NR concentration 270 nM, RXRa partner concentration 90 nM)
Outline: as §1

[19] = test system: VDR homodimer (NR concentration 270 nM)
Outline: as §1

Sequence	PBM binding z-score [1]	PBM binding z-score [2]	PBM binding z-score [3]	PBM binding z-score [4]	PBM binding z-score [5]	PBM binding z-score [6]	PBM binding z-score [7]	PBM binding z-score [8]	PBM binding z-score [9]	PBM binding z-score [10]	PBM binding z-score [11]	PBM binding z-score [12]	PBM binding z-score [13]	PBM binding z-score [14]	PBM binding z-score [15]	PBM binding z-score [16]	PBM binding z-score [17]	PBM binding z-score [18]	PBM binding z-score [19]
GCTGATAGGTCAGGTTGGTCAGCTAACGGGTACG	1.74	1.49	-0.568	-0.567	1.32	1.25	-0.432	2.23	-0.0849	3.8	3.37	3.84	4.49	0.3	2.6	1.46	-0.126	1.58	0.351
CCTATTAGTTGACCATAAGGGCCACCGAAGCTCG	0.171	0.5	0.477	0.579	1.36	-0.0446	0.497	0.206	1.88	1.02	1.51	0.432	0.644	0.143	0.414	0.438	0.222	0.0922	0.354
CAAACTAGGTTAAAGGTCAAAGTCGAGCCAACCA	7.78	8.2	3.63	3.37	5.35	6.11	1.51	7.9	3.41	4.76	4.47	7.04	5.43	2.13	8.81	3.85	0.829	5.47	2.96
TCTGCTAGGTCAGTTGGTCCGCTAACGAGCTGCC	2.64	2.46	0.84	0.95	-0.535	-0.0468	-0.863	-0.00908	-1.31	3.12	2.05	1.98	2.93	0.518	0.727	0.962	-0.188	0.677	-0.485
CAAACTAGTTCACCGGAAGGTCAAAGTCCGCATG	2.4	2.7	0.634	0.566	3.3	5.22	3	5.72	1.73	4.36	4.92	6.9	4.99	2.8	4.73	3.73	1.72	5.4	3.2
ATCGCTAGGTAAAAGTTCAGTGAATCCCGAGGAT	-0.272	1.63	0.14	-0.441	0.521	1.64	1.06	1.49	-0.726	2.04	2	1.37	1.46	0.265	1.64	0.795	-0.348	0.809	1.16
TCTAGCAGGCCAGAGGGTCACTCACGAGGTACGG	0.776	0.783	-0.376	-1.19	1.31	1.51	-0.605	2.52	-0.397	2.25	2.69	2.68	2.14	0.0334	2.44	1.61	0.0798	1.33	0.852
AGTCAAAGTTCATCTAAGTAACGTAAGATATGCT	0.404	2.37	0.832	1.41	2.51	4.78	4.97	3.48	1.03	5.03	3.78	5.58	6.53	4.81	5.21	2.57	-0.213	4.76	4.88
CTCGAAAGGTCGTGCTCAGGTTAGTATACCAAAC	0.848	1.77	0.0664	0.423	2.46	3.94	0.392	4.55	0.346	4.09	3.37	5.5	4.17	2.12	5.47	3.73	0.934	3.79	1.3
AGAACGAGGGCACGCTGAGTTGATGGCAGAGTAG	4.26	3.81	0.605	-0.669	0.179	1.13	-0.226	0.999	-0.371	2.38	1.37	2.06	2.33	1.76	1.53	1.89	0.0857	1.86	1.71
CGAACTATGTCAGAACAGGACAGTGAAGGATGAT	1.99	1.16	0.888	0.9	0.278	-0.225	0.0805	0.0752	0.625	0.461	0.293	0.443	0.879	-0.123	0.167	0.953	-0.106	-0.317	0.0831
TCTTGTAGATCAATAGAGGTTGAGAAAGTGCGCT	1.55	0.494	0.467	0.307	-0.399	1.01	-0.0662	0.48	-0.121	-0.0211	-0.259	0.00331	-0.196	0.738	0.307	0.629	-0.723	0.789	-0.179
CAAACTAGGTCACGAAAGATCAAAGTCGAATGAC	8.91	9.37	5.61	5.17	2.46	2.88	0.236	3.39	1.08	4.37	3.2	4.8	5.53	1.99	4.09	3.49	1.43	3.03	0.583
ACTATTAGTTGACTTAGGGCAAGCGATACGACGC	0.209	0.768	0.636	1.04	0.596	0.255	0.294	0.775	0.794	0.892	0.617	0.671	0.684	0.657	0.682	0.91	-0.0225	0.174	0.0582
GCTGCTAGGTCAACTGATGGTCAGCTGAAGCTCG	4.69	3.93	-0.679	-0.202	1.06	1.45	-0.515	2.72	-0.515	4.31	3.56	5.1	5.51	1.55	2.82	3.12	1.05	1.61	-0.0434
CAGCCTAGGTCAGGGCCAGCATAGGAGGAACGTT	1.28	1.44	-0.858	-1.51	0.398	0.0493	-0.664	0.806	-0.366	3.37	2.41	2.93	3.78	-0.352	1.57	1.95	0.423	0.0584	-0.327
AGAATGCGGTTATTAAGATCAGGGAATTGCGGTC	-0.161	0.143	-0.136	-0.574	-0.18	-0.396	0.0419	-0.457	0.329	-0.0684	-0.19	-0.0734	0.152	-0.072	-0.0867	-0.0645	-0.416	-0.302	-0.264
AGAATGAGGTTATTAAGATCAGGGTATTGCGGTC	3.41	2.66	0.601	0.558	1.18	1.21	1.07	1.28	0.859	1.32	0.948	1.09	0.753	1.79	1.62	2.17	0.854	2.43	1.29
CATCCAAGGTCAGAGAGGTCAGTGAATGCCGAGT	2.91	3.85	0.635	-0.591	4.41	6.17	12	5.72	3.06	5.38	5.53	6.35	7.37	3.51	6.54	4.43	2.83	7.55	6.11
TGATATAGGTAAAGGTGAAAGTCGAACGATATGA	4.83	5.52	1.32	0.962	2.3	0.991	0.297	1.93	1.63	1.8	1.61	1.55	1.43	-0.501	2.09	1.57	-0.161	0.866	-0.09
ATCGAAAGGTCGACGAGGTGAGTGTACACCGTTT	1.06	2.45	1.21	0.365	1.48	3.37	1.03	3.93	0.268	3.89	3.22	4.45	4.1	1.71	4.92	3.71	1.21	5.55	1.52
CTCGAAAGGTCGTGCTCAGGTGAGTATTCCAAAC	0.897	1.51	0.28	0.396	1.7	3.33	0.16	4.06	0.262	3.76	3.11	5.04	3.61	2.25	4.55	4.04	1.31	3.26	0.806
CCAGACAGGTGAAAGTTAACTCAGTCTGGTACGC	1.64	1.56	-0.637	-0.25	0.325	0.141	-0.35	0.616	-0.352	1.04	0.569	0.669	0.306	-0.00485	1.2	0.251	-0.579	0.0177	-0.235
ATCTCTCGGTAACCAAGTTCAGTGAATGCCGAAC	-0.264	0.594	0.5	0.409	0.702	1.85	1.8	0.427	0.774	0.997	1.51	0.706	0.621	0.703	0.383	0.98	0.603	2.72	2.26
GCTAGGAGGCCATTTGGGTCACTCAATGACGGGC	1.91	2.38	-0.861	-0.88	0.287	1.21	1.1	1.04	-0.719	1.95	2.18	1.5	2.23	0.724	0.924	2.33	0.78	1.83	1.29
GCATATAGGTAATACAAGGTGAAGGTCCGATTGT	4.57	3.17	0.671	0.932	0.421	0.391	0.248	1.23	0.491	0.573	1.04	0.61	0.653	0.103	0.694	4.08	1.09	0.155	-0.214
AGAACGAGGGCAATGAGTTGATAACACGGGTGGC	2.99	2.45	-0.222	0.293	-0.128	1.53	4.8	0.19	-0.633	2.05	0.742	1.31	1.53	1.96	0.961	1.04	-0.289	5.15	3.3
TCATATAGGTAAATGGTAGGTGAAAGTCCGATCT	4.03	3.04	0.629	0.943	1.37	0.974	0.669	1.43	1.61	0.698	0.917	0.69	0.384	1.84	0.945	0.858	0.785	1.16	1.1
TTACCAAGGTGAAGGTCGTAGATCCCTCTGTAGA	1.02	3.32	-0.72	-0.483	-0.867	0.858	-0.255	1.4	-0.36	2.01	1.43	1.13	1.04	-0.566	1.66	2.19	0.633	0.681	0.348
GCGACTGGGGCATCAGCAGTTTACCATAACTTAA	3.71	2.93	-0.206	0.0271	0.458	0.227	0.14	0.0655	0.0729	0.388	0.541	0.124	0.341	0.507	0.0851	0.0532	-0.343	-0.0228	0.258
